Measurements taken from PubChem BioAssay (Tox21).
Records with an inconclusive call do not appear. Where a call stands in place of a potency, no number is given. Active and inactive are the calls of the source. Unless noted, calls follow the shape of the dose curve; as a rule, active = well fitted curve in the direction sought with a large enough effect in the repeat runs; inconclusive = weak or mixed curves; inactive = no such curve, though single readings can be large; an effect the other way counts as inactive or inconclusive.

Assay: qHTS assay to identify small molecule agonists of the progesterone receptor (PR) signaling pathway - cell viability counter screen (AID 1346799; calls by dose curve; also: nearly all actives have a fitted effect of over 45% in size)
Conditions: PR-UAS-bla HEK293T viability, CellTiter-Glo luminescence, 16 h; series mostly up to 92.4 µM
Summary of the method: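 Here, 3,000 PR-UAS-bla HEK293T cells per well were treated with compounds for 16 hr after a 6 hr preincubation at 37C and 5% CO2; cell viability is the CellTiter-Glo luminescence signal.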

| SMILES | Potency |
| --- | --- |
| FC(F)(F)C(Cl)(Cl)Cl | inactive |
| COc1ccc(S(=O)(=O)Nc2nnc(CC(C)C)s2)cc1 | inactive |
| Cc1cc(NS(=O)(=O)c2ccc(N)cc2)nc(C)n1 | inactive |

Assay: qHTS assay to identify small molecule antagonists of the TGF-beta/Smad signaling pathway - cell viability counter screen (AID 1346824); also: nearly all actives have a fitted effect of over 50% in size
Conditions: SBE-bla HEK293T viability, CellTiter-Glo luminescence; series mostly up to 76.8 µM
Summary of the method: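 Cytotoxicity counter-screen run in the same wells as the beta-lactamase Smad reporter read: CellTiter-Glo luminescence after 30 min at room temperature. HEK 293T SBE-bla cells had 5 hr compound exposure at 37 C with TGF-beta1 (0.25 ng/mL stock).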

| SMILES | outcome |
| --- | --- |
| CN1CCN(C2=Nc3cc(F)ccc3Cc3ccccc32)CC1 | inactive |
| NC(=O)Cc1cccc(C(=O)c2ccccc2)c1N | inactive |
| CCc1cc(Cl)c(OC)c(C(=O)NC[C@@H]2CCCN2CC)c1O | inactive |
| OCc1ccccc1O | inactive |
| CC1(O)CSC(C)(O)CS1 (stereo not drawn) | inactive |
| O=C(O)[C@@H](O)[C@H](O)[C@H](O)[C@@H](O)C(=O)O | inactive |
| CC(=O)OC(C)OC(C)=O | inactive |
| CCC/C=C/CO | inactive |
| C/C(=N\O)[C@@H](C)NCC(C)(C)CN[C@H](C)/C(C)=N/O | inactive |
| COc1cc2c(cc1N)oc1ccccc12 | inactive |
| O=C1CCCCCCCCCCC(=O)OCCO1 | inactive |
| CC(CNC1CCCCC1)OC(=O)c1ccccc1 (stereo not drawn) | inactive |
| Cc1onc(-c2ccccc2)c1C(=O)Cl | inactive |
| C=CCCC=C | inactive |
| CCOC(=O)NCCC[Si](OCC)(OCC)OCC | inactive |
| OCc1c2ccccc2cc2ccccc12 | inactive |
| O=C(C(Cl)Cl)N1CCOC12CCCCC2 | inactive |
| Cn1cnc2c(F)c(Nc3ccc(Br)cc3Cl)c(C(=O)NOCCO)cc21 | inactive |
| CCc1nnc(NS(=O)(=O)c2ccc(N)cc2)s1 | inactive |

| SMILES | outcome |
| --- | --- |
| CN1CCN(c2c(F)cc3c(=O)c(C(=O)O)cn(CCF)c3c2F)CC1 | inactive |
| NCCCN1CCN(CCCN)CC1 | inactive |
| COC(=O)c1ccc(OC)cc1 | inactive |
| NC(=O)NS(=O)(=O)c1ccc(Cl)cc1 | inactive |
| CCOC(=O)c1cc(=O)c2c(OCC(COc3cccc4oc(C(=O)OCC)cc(=O)c34)OC(=O)[C@@H](N)CCCCN)cccc2o1 | inactive |
| CCN(CCCc1ccccc1)CCCc1ccccc1 | inactive |
| CC(C)=CCC[C@](C)(O)[C@@H]1CC=C(C)CC1 | inactive |
| O=CCCc1ccccc1 | inactive |
| C=C(C)C(=O)OCCOP(=O)(O)O | inactive |
| C[C@]12C(=O)OC(=O)[C@H]1[C@H]1C=C[C@@H]2C1 | inactive |
| Cc1ccc([N+](=O)[O-])c(N)c1 | inactive |
| CC(C)NC[C@@H](O)COc1cccc2ccccc12 | inactive |
| O=C(O[C@@H](C(=O)O)[C@@H](OC(=O)c1ccccc1)C(=O)O)c1ccccc1 | inactive |
| CCOC(=O)C1CC(=O)C(=C(O)C2CC2)C(=O)C1 (stereo not drawn) | inactive |
| FC(F)(F)C(Cl)(Cl)Cl | inactive |
| COc1ccc(S(=O)(=O)Nc2nnc(CC(C)C)s2)cc1 | inactive |
| Cc1ccc([N+](=O)[O-])cc1Cl | inactive |
| CCCCc1ccc2nc(NC(=O)OC)[nH]c2c1 | inactive |
| Cc1cc(NS(=O)(=O)c2ccc(N)cc2)nc(C)n1 | inactive |

Assay: qHTS assay to identify small molecule agonists of the TGF-beta/Smad signaling pathway - cell viability counter screen (AID 1346829); also: top concentration of the series differs between compounds; nearly all actives have a fitted effect of over 45% in size
Conditions: SBE-bla HEK293T viability, CellTiter-Glo luminescence, 5 h; series mostly up to 76.8 µM
Summary of the method: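 Compound-treated SBE-bla HEK 293T cells (5 hr, 37 C) were assessed for viability with CellTiter-Glo in parallel with the reporter read.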

| SMILES | outcome |
| --- | --- |
| CN1CCN(C2=Nc3cc(F)ccc3Cc3ccccc32)CC1 | inactive |
| NC(=O)Cc1cccc(C(=O)c2ccccc2)c1N | inactive |
| OCc1ccccc1O | inactive |
| O=C(O)[C@@H](O)[C@H](O)[C@H](O)[C@@H](O)C(=O)O | inactive |
| CC(=O)OC(C)OC(C)=O | inactive |
| CCC/C=C/CO | inactive |
| C/C(=N\O)[C@@H](C)NCC(C)(C)CN[C@H](C)/C(C)=N/O | inactive |
| COc1cc2c(cc1N)oc1ccccc12 | inactive |
| O=C1CCCCCCCCCCC(=O)OCCO1 | inactive |
| CC(CNC1CCCCC1)OC(=O)c1ccccc1 (stereo not drawn) | inactive |
| Cc1onc(-c2ccccc2)c1C(=O)Cl | inactive |
| C=CCCC=C | inactive |
| CCOC(=O)NCCC[Si](OCC)(OCC)OCC | inactive |
| OCc1c2ccccc2cc2ccccc12 | inactive |
| O=C(C(Cl)Cl)N1CCOC12CCCCC2 | inactive |
| CCc1nnc(NS(=O)(=O)c2ccc(N)cc2)s1 | inactive |
| CN1CCN(c2c(F)cc3c(=O)c(C(=O)O)cn(CCF)c3c2F)CC1 | inactive |
| NCCCN1CCN(CCCN)CC1 | inactive |
| COC(=O)c1ccc(OC)cc1 | inactive |
| NC(=O)NS(=O)(=O)c1ccc(Cl)cc1 | inactive |
| O=CCCc1ccccc1 | inactive |
| C=C(C)C(=O)OCCOP(=O)(O)O | inactive |
| C[C@]12C(=O)OC(=O)[C@H]1[C@H]1C=C[C@@H]2C1 | inactive |
| Cc1ccc([N+](=O)[O-])c(N)c1 | inactive |
| CC(C)NC[C@@H](O)COc1cccc2ccccc12 | inactive |
| CCOC(=O)C1CC(=O)C(=C(O)C2CC2)C(=O)C1 (stereo not drawn) | inactive |
| FC(F)(F)C(Cl)(Cl)Cl | inactive |
| COc1ccc(S(=O)(=O)Nc2nnc(CC(C)C)s2)cc1 | inactive |
| Cc1ccc([N+](=O)[O-])cc1Cl | inactive |
| Cc1cc(NS(=O)(=O)c2ccc(N)cc2)nc(C)n1 | inactive |

Assay: qHTS assay to identify small molecule agonists of the TGF-beta/Smad signaling pathway (AID 1346859; active = well fitted activation curve with a large enough effect in the signal ratio in the repeat runs, not every such curve was filed as active; the % refers to the signal ratio)
Conditions: SBE-bla HEK293T, TGF-beta/Smad beta-lactamase reporter, 5 h; series mostly up to 76.8 µM
Summary of the method: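 Each well held 4,000 SBE-bla HEK 293T cells incubated overnight before compound addition; 5 hr later the cleavable FRET substrate went on for 2 hr at room temperature, and fluorescence was read at two emissions.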

| SMILES | outcome |
| --- | --- |
| CN1CCN(C2=Nc3cc(F)ccc3Cc3ccccc32)CC1 | inactive |
| NC(=O)Cc1cccc(C(=O)c2ccccc2)c1N | inactive |
| CCc1cc(Cl)c(OC)c(C(=O)NC[C@@H]2CCCN2CC)c1O | inactive |
| OCc1ccccc1O | inactive |
| CC1(O)CSC(C)(O)CS1 (stereo not drawn) | inactive |
| O=C(O)[C@@H](O)[C@H](O)[C@H](O)[C@@H](O)C(=O)O | inactive |
| CC(=O)OC(C)OC(C)=O | inactive |
| CCC/C=C/CO | inactive |
| C/C(=N\O)[C@@H](C)NCC(C)(C)CN[C@H](C)/C(C)=N/O | inactive |
| COc1cc2c(cc1N)oc1ccccc12 | inactive |
| O=C1CCCCCCCCCCC(=O)OCCO1 | inactive |
| CC(CNC1CCCCC1)OC(=O)c1ccccc1 (stereo not drawn) | inactive |
| Cc1onc(-c2ccccc2)c1C(=O)Cl | inactive |
| C=CCCC=C | inactive |
| CCOC(=O)NCCC[Si](OCC)(OCC)OCC | inactive |
| OCc1c2ccccc2cc2ccccc12 | inactive |
| O=C(C(Cl)Cl)N1CCOC12CCCCC2 | inactive |
| Cn1cnc2c(F)c(Nc3ccc(Br)cc3Cl)c(C(=O)NOCCO)cc21 | inactive |
| CCc1nnc(NS(=O)(=O)c2ccc(N)cc2)s1 | inactive |

| SMILES | outcome |
| --- | --- |
| CN1CCN(c2c(F)cc3c(=O)c(C(=O)O)cn(CCF)c3c2F)CC1 | inactive |
| NCCCN1CCN(CCCN)CC1 | inactive |
| COC(=O)c1ccc(OC)cc1 | inactive |
| NC(=O)NS(=O)(=O)c1ccc(Cl)cc1 | inactive |
| CCOC(=O)c1cc(=O)c2c(OCC(COc3cccc4oc(C(=O)OCC)cc(=O)c34)OC(=O)[C@@H](N)CCCCN)cccc2o1 | inactive |
| CC(C)=CCC[C@](C)(O)[C@@H]1CC=C(C)CC1 | inactive |
| O=CCCc1ccccc1 | inactive |
| C=C(C)C(=O)OCCOP(=O)(O)O | inactive |
| C[C@]12C(=O)OC(=O)[C@H]1[C@H]1C=C[C@@H]2C1 | inactive |
| Cc1ccc([N+](=O)[O-])c(N)c1 | inactive |
| CC(C)NC[C@@H](O)COc1cccc2ccccc12 | inactive |
| O=C(O[C@@H](C(=O)O)[C@@H](OC(=O)c1ccccc1)C(=O)O)c1ccccc1 | inactive |
| CCOC(=O)C1CC(=O)C(=C(O)C2CC2)C(=O)C1 (stereo not drawn) | inactive |
| FC(F)(F)C(Cl)(Cl)Cl | inactive |
| COc1ccc(S(=O)(=O)Nc2nnc(CC(C)C)s2)cc1 | inactive |
| Cc1ccc([N+](=O)[O-])cc1Cl | inactive |
| CCCCc1ccc2nc(NC(=O)OC)[nH]c2c1 | inactive |
| Cc1cc(NS(=O)(=O)c2ccc(N)cc2)nc(C)n1 | inactive |
